Active and inactive are the calls of the source.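 The calls were made as follows, unless noted: active = fluorescence slope higher than the sample average by over 3 SD (cut at about -0.22 in these data, passing the limit was not always enough); inactive = the rest.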
Tested on: not listed separately
Test: inhibitors of E-selectin induction by TNFa, primary screen, imaging, HUVEC, immunofluorescence, MLSMR starter and 10KST1 sets (AID 487;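 active = visually confirmed hit in the image check and inhibition above 20%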;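 as to inhibition: signal is fraction of cell area covered by stained E-selectin grains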;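 as to nuclei count: 100% = median nuclei count of all wells on the same plate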)
Settings: HUVEC TNFalpha-induced E-selectin immunofluorescence imaging, at 2 µM; inhibition: stronger effect = higher value; nuclei count: measured here: cell number, toxicity

| Compound | inhibition | nuclei count [%] |
| --- | --- | --- |
| Cc1ccc(C(=O)NC(Cc2c[nH]c3ccccc23)C(=O)O)o1 (stereo not given) | -25% (inactive) | 120 |
| N/C(=N/O)c1nc(N2CCCC2)nc(N(c2ccccc2)c2ccccc2)n1 | -300% (inactive) | 104 |
| COC(=O)c1nnn(-c2ccccc2)c1N | -13.3% (inactive) | 117 |
| CCOC(=O)c1cc2c(=O)n3cccc(C)c3nc2n(CC2CCCO2)c1=NC(C)=O (stereo not given) | -17.2% (inactive) | 114 |
| CCOC(=O)Nc1cc(OC)c(OC)cc1Cc1nccc2cc(OC)c(OC)cc12 | -20.1% (inactive) | 173 |
| CCN(CC)S(=O)(=O)c1ccc(Br)c(OC)c1 | -15.1% (inactive) | 107 |
| CCOc1ccc2nc(SCc3ccc(C(=O)OC)o3)[nH]c2c1 | -39.4% (inactive) | 112 |
| Nc1nc2n(n1)C(c1cccc(Br)c1)CC(c1ccc(F)cc1)N2 (stereo not given) | -59% (inactive) | 102 |
| CCc1[nH]nc2c1C1(CCN(C(=O)OCc3ccccc3)CC1)C(C#N)=C(N)O2 | -28.9% (inactive) | 124 |
| Cc1cc(=O)n2nc(-c3ccccc3)sc2n1 | -70.5% (inactive) | 108 |
| CC(=O)OCCNc1cc(N2CCN(C)CC2)c2noc3c2c1C(=O)c1ccccc1-3 | -15.4% (inactive) | 111 |
| N#Cc1c(NCc2ccccc2)ccnc1NCc1cccnc1 | 67.5% (active) | 80.8 |
| CCCCc1c(O)nc(N2CCN(Cc3ccccc3)CC2)[nH]c1=O | -61% (inactive) | 101 |
| N#CC1=C(N)N(c2ccc(Oc3ccccc3)cc2)C(=O)C1 | -5.8% (inactive) | 128 |
| CCc1ccccc1NC(=O)CCc1nc(-c2ccc(C)cc2)no1 | 14.1% (inactive) | 86.3 |
| c1ccc(OCCCn2nnc(-c3cccnc3)n2)cc1 | -79.2% (inactive) | 121 |
| COc1ccc(Cl)cc1N1CC(c2nc3ccccc3[nH]2)CC1=O (stereo not given) | 1.9% (inactive) | 107 |
| CC1(C)NC(=O)N(CC(O)COc2cccc(F)c2)C1=O (stereo not given) | -65.7% (inactive) | 105 |
| Cc1c(C(=O)OCc2ccccc2)[nH]c2c1C(=O)CC(c1ccco1)C2 (stereo not given) | -63.1% (inactive) | 107 |
| CCOC(=O)c1sc(NC(=O)CSc2nnc(-c3ccc(OC)cc3)n2CCOC)nc1C | -89.1% (inactive) | 140 |

| Compound | inhibition | nuclei count [%] |
| --- | --- | --- |
| COc1ccc(Cn2nnnc2C(c2cccnc2)N2CCN(c3ccc(O)cc3)CC2)cc1 (stereo not given) | -51.9% (inactive) | 117 |
| CCOC(=O)Cn1c(CN(C)Cc2ccccc2)nc2c1c(=O)n(C)c(=O)n2C | 26.4% (inactive) | 94.7 |
| CNC(=O)CSc1nnc(-c2ccc(S(=O)(=O)N3CCCC3)cc2)n1-c1cccc(C)c1C | -87.7% (inactive) | 106 |
| O=C(COC(=O)CSc1nnc(-c2ccc(Cl)cc2)o1)NCc1ccc2c(c1)OCO2 | 9.2% (inactive) | 107 |
| CC(C)(C)n1ncc2c(=O)n(CC(=O)NCc3ccc(F)cc3)cnc21 | 18.8% (inactive) | 91.1 |
| CC1CCN(S(=O)(=O)c2cccc(C(=O)Nc3ccccn3)c2)CC1 | 4.5% (inactive) | 90.4 |
| CCOC(=O)c1cc2c(=O)n3ccccc3nc2n(CC2CCCO2)c1=NC(C)=O (stereo not given) | 22.2% (inactive) | 100 |
| CCOC(=O)c1[nH]c(C)c(C(=O)N2CCN(C(=O)c3ccco3)CC2)c1C | -102% (inactive) | 101 |
| CCN(CC)S(=O)(=O)c1ccc(NC(=O)Cn2cnc3ccccc3c2=O)cc1 | -112% (inactive) | 108 |
| CCOC(=O)c1c(C)[nH]c(C(=O)COC(=O)c2ccc(F)c(S(=O)(=O)N3CCOCC3)c2)c1C | -27.2% (inactive) | 105 |
| O=C(CN1CCN(c2ncccn2)CC1)Nc1ccccc1-n1cccc1 | 25.5% (inactive) | 93.4 |
| CCOC(=O)Cn1c(=O)c(-c2ccccc2N)nc2ccccc21 | -50.2% (inactive) | 116 |
| CCCOc1ccc(NC2=CC(=O)CC(C)(C)C2)cc1 | -89.3% (inactive) | 117 |
| CCOC(=O)C1(CC)NC(c2cccc(F)c2)C2C(=O)N(CC)C(=O)C21 (stereo not given) | -6.6% (inactive) | 70.2 |
| CCC(C)NC(=O)CC1Oc2ccc(C)cc2NC1=O (stereo not given) | -116% (inactive) | 126 |
| O=C(NCC(=O)N(c1cnc2ccccc2c1)C(C(=O)NC1CCCC1)c1ccncc1)c1ccco1 (stereo not given) | -6.5% (inactive) | 107 |
| O=C(Nc1cccc2ccccc12)N1CCN(c2ccccc2)CC1 | -12.2% (inactive) | 100 |
| CC(C)(C)Nc1nc(NC(C)(C)C)nc(-n2ccnc2)n1 | 2.8% (inactive) | 91.6 |
| Nc1nnnn1NCc1cccc(OCc2ccccc2)c1 | -2.2% (inactive) | 137 |
| O=C(COC(=O)C1CC(=O)N(c2ccccc2)C1)c1ccccc1 (stereo not given) | -21% (inactive) | 123 |

Target: Voltage-gated potassium channel subunit beta-2 (Rattus norvegicus) (UniProt P62483)
Test: KvBeta enzyme negative modulators, primary screen, biochemical, NADPH fluorescence (AID 622);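 also: slope of raw intensity against log time taken from 70 to 1610 s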
Settings: recombinant KvBeta, 4-cyanobenzaldehyde reduction, at 10 µM, stronger effect = higher value

Sequence of Voltage-gated potassium channel subunit beta-2 (Rattus norvegicus) (P62483 whole entry, looked up): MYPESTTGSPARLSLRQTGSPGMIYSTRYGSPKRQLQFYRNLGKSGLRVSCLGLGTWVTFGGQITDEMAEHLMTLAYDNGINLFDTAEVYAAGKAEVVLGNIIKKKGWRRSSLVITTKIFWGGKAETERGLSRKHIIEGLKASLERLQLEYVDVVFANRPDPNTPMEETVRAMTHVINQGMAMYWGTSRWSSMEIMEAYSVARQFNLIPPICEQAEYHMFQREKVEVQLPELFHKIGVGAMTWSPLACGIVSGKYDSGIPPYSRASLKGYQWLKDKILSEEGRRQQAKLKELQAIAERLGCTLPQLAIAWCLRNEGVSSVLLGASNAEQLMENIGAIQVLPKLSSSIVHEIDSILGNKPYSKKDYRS

| Compound | fluorescence slope |
| --- | --- |
| Cc1ccc(C(=O)NC(Cc2c[nH]c3ccccc23)C(=O)O)o1 (stereo not given) | -0.485 (inactive) |
| N/C(=N/O)c1nc(N2CCCC2)nc(N(c2ccccc2)c2ccccc2)n1 | -0.593 (inactive) |
| COC(=O)c1nnn(-c2ccccc2)c1N | -0.506 (inactive) |
| CCOC(=O)c1cc2c(=O)n3cccc(C)c3nc2n(CC2CCCO2)c1=NC(C)=O (stereo not given) | -0.295 (inactive) |
| CCOC(=O)Nc1cc(OC)c(OC)cc1Cc1nccc2cc(OC)c(OC)cc12 | -0.532 (inactive) |
| CCN(CC)S(=O)(=O)c1ccc(Br)c(OC)c1 | -0.371 (inactive) |
| CCOc1ccc2nc(SCc3ccc(C(=O)OC)o3)[nH]c2c1 | -0.546 (inactive) |
| Nc1nc2n(n1)C(c1cccc(Br)c1)CC(c1ccc(F)cc1)N2 (stereo not given) | -0.608 (inactive) |
| CCc1[nH]nc2c1C1(CCN(C(=O)OCc3ccccc3)CC1)C(C#N)=C(N)O2 | -0.494 (inactive) |
| Cc1cc(=O)n2nc(-c3ccccc3)sc2n1 | -0.421 (inactive) |
| CC(=O)OCCNc1cc(N2CCN(C)CC2)c2noc3c2c1C(=O)c1ccccc1-3 | -0.58 (inactive) |
| N#Cc1c(NCc2ccccc2)ccnc1NCc1cccnc1 | -0.288 (inactive) |
| CCCCc1c(O)nc(N2CCN(Cc3ccccc3)CC2)[nH]c1=O | -0.343 (inactive) |
| N#CC1=C(N)N(c2ccc(Oc3ccccc3)cc2)C(=O)C1 | -0.481 (inactive) |
| CCc1ccccc1NC(=O)CCc1nc(-c2ccc(C)cc2)no1 | -0.299 (inactive) |
| c1ccc(OCCCn2nnc(-c3cccnc3)n2)cc1 | -0.343 (inactive) |
| COc1ccc(Cl)cc1N1CC(c2nc3ccccc3[nH]2)CC1=O (stereo not given) | -0.607 (inactive) |
| CC1(C)NC(=O)N(CC(O)COc2cccc(F)c2)C1=O (stereo not given) | -0.592 (inactive) |
| Cc1c(C(=O)OCc2ccccc2)[nH]c2c1C(=O)CC(c1ccco1)C2 (stereo not given) | -0.569 (inactive) |
| CCOC(=O)c1sc(NC(=O)CSc2nnc(-c3ccc(OC)cc3)n2CCOC)nc1C | -0.481 (inactive) |

| Compound | fluorescence slope |
| --- | --- |
| COc1ccc(Cn2nnnc2C(c2cccnc2)N2CCN(c3ccc(O)cc3)CC2)cc1 (stereo not given) | -0.514 (inactive) |
| CCOC(=O)Cn1c(CN(C)Cc2ccccc2)nc2c1c(=O)n(C)c(=O)n2C | -0.278 (inactive) |
| CNC(=O)CSc1nnc(-c2ccc(S(=O)(=O)N3CCCC3)cc2)n1-c1cccc(C)c1C | -0.458 (inactive) |
| O=C(COC(=O)CSc1nnc(-c2ccc(Cl)cc2)o1)NCc1ccc2c(c1)OCO2 | -0.587 (inactive) |
| CC(C)(C)n1ncc2c(=O)n(CC(=O)NCc3ccc(F)cc3)cnc21 | -0.367 (inactive) |
| CC1CCN(S(=O)(=O)c2cccc(C(=O)Nc3ccccn3)c2)CC1 | -0.338 (inactive) |
| CCOC(=O)c1cc2c(=O)n3ccccc3nc2n(CC2CCCO2)c1=NC(C)=O (stereo not given) | -0.441 (inactive) |
| CCOC(=O)c1[nH]c(C)c(C(=O)N2CCN(C(=O)c3ccco3)CC2)c1C | -0.5 (inactive) |
| CCN(CC)S(=O)(=O)c1ccc(NC(=O)Cn2cnc3ccccc3c2=O)cc1 | -0.483 (inactive) |
| CCOC(=O)c1c(C)[nH]c(C(=O)COC(=O)c2ccc(F)c(S(=O)(=O)N3CCOCC3)c2)c1C | -0.6 (inactive) |
| O=C(CN1CCN(c2ncccn2)CC1)Nc1ccccc1-n1cccc1 | -0.621 (inactive) |
| CCOC(=O)Cn1c(=O)c(-c2ccccc2N)nc2ccccc21 | -0.542 (inactive) |
| CCCOc1ccc(NC2=CC(=O)CC(C)(C)C2)cc1 | -0.405 (inactive) |
| CCOC(=O)C1(CC)NC(c2cccc(F)c2)C2C(=O)N(CC)C(=O)C21 (stereo not given) | -0.476 (inactive) |
| CCC(C)NC(=O)CC1Oc2ccc(C)cc2NC1=O (stereo not given) | -0.56 (inactive) |
| O=C(NCC(=O)N(c1cnc2ccccc2c1)C(C(=O)NC1CCCC1)c1ccncc1)c1ccco1 (stereo not given) | -0.532 (inactive) |
| O=C(Nc1cccc2ccccc12)N1CCN(c2ccccc2)CC1 | -0.525 (inactive) |
| CC(C)(C)Nc1nc(NC(C)(C)C)nc(-n2ccnc2)n1 | -0.443 (inactive) |
| Nc1nnnn1NCc1cccc(OCc2ccccc2)c1 | -0.5 (inactive) |
| O=C(COC(=O)C1CC(=O)N(c2ccccc2)C1)c1ccccc1 (stereo not given) | -0.604 (inactive) |

Reference: PubChem BioAssay
